Mm-Cpn inhibitor: Inhibitors of TCP-1 ring complex (TRiC) of Methanococcus maripaludis (MmCpn): qHTS; Chaperonin Mm-Cpn (Methanococcus maripaludis); purified Mm-Cpn ATPase, ADP Transcreener TR-FRET; Potency, µM (highest dose often 76.9 µM), inactives show at the highest dose activity, negative = inhibition, most hits filed as inhibitors; 0.031% of 330,000 active; AID 504842, 2011; also: potency is read from the fitted curve at half-maximal effect; % is scaled to controls: 0 for no effect and ±100 for the full control effect; nearly all actives have a fitted effect of over 80% in size
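ATPase read-out: TR-FRET ADP immunoassay (anti-ADP Eu cryptate vs ADP-d2), ex 320 nm, em 590/665 nm; signal drops as ADP forms. Enzyme 25 nM, ATP 10 uM, 30 min at 37°C after 10 min compound preincubation.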
uPA surface inh: qHTS for Inhibitors of Cell Surface uPA Generation | cell surface uPA generation assay, qHTS | Potency, µM (highest dose often 38.3 µM), for the others: at the highest dose activity change, negative = inhibition, hits mostly inhibitors | 0.31% of 330,000 active | AID 540303, 2011; active = well fitted inhibition curve with a large enough effect; inconclusive = small, poorly fitted or top-dose-only effect; inactive = no such curve, though single readings can be large or run the other way; tested in mouse RAW 264.7 cells; also: potency is read from the fitted curve at half-maximal effect; % is scaled to controls: 0 for no effect and ±100 for the full control effect; nearly all actives have a fitted effect of over 55% in size
GLP-1R agonist: qHTS of GLP-1 Receptor Agonists; Potency, µM (series often up to 45.6 µM), inactives show at the top dose activation, hits mostly activators; Glucagon-like peptide 1 receptor (Homo sapiens), P43220; HEK293 GLP-1R CRE-luciferase, luminescence, 4-6 h; cells express a hypersensitive GLP-1R form; 0.007% of 380,000 active; also: potency is read from the fitted curve at half-maximal effect; % of control where 0% means no effect
Target sequence (P43220 whole entry, looked up): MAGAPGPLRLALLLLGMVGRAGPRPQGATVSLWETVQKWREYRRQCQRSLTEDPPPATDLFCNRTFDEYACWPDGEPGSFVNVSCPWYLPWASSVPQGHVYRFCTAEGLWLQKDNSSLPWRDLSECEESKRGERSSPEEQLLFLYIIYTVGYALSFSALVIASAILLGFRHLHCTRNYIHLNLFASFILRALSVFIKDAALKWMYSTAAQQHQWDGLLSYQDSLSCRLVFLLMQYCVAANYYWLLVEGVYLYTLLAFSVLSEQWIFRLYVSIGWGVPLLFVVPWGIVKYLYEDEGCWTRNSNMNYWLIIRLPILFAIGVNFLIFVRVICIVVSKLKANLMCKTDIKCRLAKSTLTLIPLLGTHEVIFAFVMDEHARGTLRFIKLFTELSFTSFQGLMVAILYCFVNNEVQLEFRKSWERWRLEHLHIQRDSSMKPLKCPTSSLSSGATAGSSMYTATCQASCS
GLP1R cytotox: qHTS of GLP-1 Receptor Inverse Agonists: Cytotox Screen | HEK293 cAMP-luciferase reporter cells, luminescence, 24 h | Potency, µM (doses to about 38.3 µM), inactives show at the highest dose activity change, negative = inhibition, most hits filed as inhibitors | 0.13% of 410,000 active;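 also: loss of luciferase light is scored as toxicity; potency is read from the fitted curve at half-maximal effect; % is scaled to controls: 0 for no effect and ±100 for the full control effect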
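1536-well qHTS counterscreen of the MLSMR; 200 cells/uL, 12 h pre-incubation, 23 nL cpd, 24 h at 37 deg C 5% CO2, luciferase detection reagent, 12 min RT, luminescence. Inhibition = undesired.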
GLP-1R inv ag: qHTS of GLP-1 Receptor Inverse Agonists (Inhibition Mode); 1.6% of 410,000 active; Potency, µM (series often up to 38.3 µM), without a hit: at the highest dose activity change, negative = inhibition, usual class: inhibitors; HEK293 GLP-1R CRE-luciferase, luminescence, 24 h; GLP-1R form is constitutively active; Glucagon-like peptide 1 receptor (Homo sapiens), P43220; also: potency is read from the fitted curve at half-maximal effect; % is scaled to controls: 0 for no effect and ±100 for the full control effect; nearly all actives have a fitted effect of over 55% in size
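Using stably transfected HEK293 (constitutively active GLP-1R, cAMP-luciferase reporter), compounds were incubated 24 hr and luciferase measured by luminescence.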
CCT chaperon mod: High-Throughput Screening for Modulators of Cytosolic Chaperonin Activity; 0.3% of 360,000 active; purified chaperonin ATPase assay, HTRF ADP detection, 30 min; activity change, % (concentration not given with the values), hits read low; AID 651819, 2012; in the data active = activity change below about -30%; also: % is scaled to controls: 0 for no effect and ±100 for the full control effect
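First, chaperonin was dispensed at 40 nM or 20 nM final depending on batch activity. Next, compounds were pinned at 76 uM and ATP added at 10 uM. After 30 min at 37 °C, ADP detection reagents ran 30 min at ambient temperature.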
The depositor's hits bear a star; ? = inconclusive; / = no result shown. Most compounds without a hit are left out; they make up all but 2.2% or so of the library. Unless noted, calls follow the shape of the dose curve; as a rule, active = well fitted curve in the direction sought with a large enough effect; inconclusive = small, poorly fitted or top-dose-only effect, or another doubt; inactive = no such curve, though single readings can be large; an effect the other way counts as inactive or inconclusive.

SMILES | Mm-Cpn inhibitor | uPA surface inh | GLP-1R agonist | GLP1R cytotox | GLP-1R inv ag | CCT chaperon mod
CC(=O)Nc1cccc(-c2ccnc3c2CC(C(=O)Nc2cccc(NS(C)(=O)=O)c2)O3)c1 (centres undefined) | / | / | -11% | 7% | 25% | -4
COc1ccc(NC(=S)c2ccc3ccccc3n2)cc1 | -3% | 5% | 8% | ? | ? | 0
CN(C)CCCNC(=O)c1ccc(-c2nc(-c3ccc(Cl)cc3)cs2)cc1 | -3% | 10% | -5% | ? | 6.3µM* | -2
O=S(=O)(c1cccs1)N1CCN(CCOc2ccc(Cl)cc2)CC1 | 0% | 3% | 11% | -9% | ? | 0
O=C1CCCC/C1=N\Nc1ccc(OCc2ccccc2)cc1 | -1% | 2% | 5% | -23% | 2.8µM* | 0
COc1ccc(Cn2cc(S(=O)(=O)c3ccc(C)cc3)c(=O)c3cc(F)ccc32)cc1 | / | / | / | 14% | 11% | /
N#CC1=C(N)Oc2c(ccc3cccnc23)C1c1ccccc1 (centres undefined) | 0% | 1.3µM* | 21% | -24% | ? | -2
CCOC(=O)c1ccc(NC(=O)C2(c3ccc(OC)cc3)CCOCC2)cc1 | -3% | 6% | 1% | -23% | ? | 2
CSCCC(NC(=O)c1ccccc1)C(=O)N1CCN(C(=O)c2ccccc2)CC1 (centres undefined) | 1% | 8% | -2% | 0% | 11% | 0
COc1cc(NC(=O)c2ccccc2)c(OC)cc1NC(=O)CN1CCCCC1 | 0% | 10% | ? | -5% | 5µM* | -4
Cc1ccc(S(=O)(=O)N2CCCCC2)cc1NC(=O)CCCOc1ccccc1 | 0% | 3% | 8% | -6% | 5.6µM* | 0
O=C(N/C(=C\c1ccccc1)C(=O)N1CCCCC1)c1ccc(Br)o1 | -1% | 2% | -4% | 4% | 10µM* | -4
O=C(Nc1ccccc1Cl)N1CCCN(c2nc(-c3ccccc3)ns2)CC1 | -3% | 7% | 6% | -16% | ? | 1
Cc1cc(Br)c(OCc2ccc(C(=O)N/N=C/c3ccc[nH]3)cc2)c(Br)c1 | 0% | 0.18µM* | -1% | 3% | -72% | 1
O=C(NCCCN1CCCC1)c1ccc2c(c1)N(Cc1ccccc1)CCS2 | -6% | 1% | 3% | 4.5µM* | ? | -1
CC(C)(C)c1ccc(C(=O)NCC(c2cccs2)S(=O)(=O)c2cccs2)cc1 (centres undefined) | / | / | / | -14% | ? | /
O=C(c1ccc(OC2CCN(Cc3ccccc3OC(F)F)CC2)cc1)N1CCCC1 | 0% | -19% | -1% | -17% | 3.2µM* | 0
O=S1(=O)OC(c2ccc(O)cc2)(c2ccc(O)cc2)c2ccccc21 | / | / | -1% | / | / | /
COc1cccc(CNc2ncnc3c2nnn3C)c1 | / | / | / | 6% | 11% | /
O=C1CC(c2nc3ccccc3n2CCC2CCCCC2)CN1c1ccccc1Cl (centres undefined) | / | / | / | 9% | 1% | /
O=c1cc(-c2cccc(F)c2)[nH]c2ccccc12 | 1% | ? | 0% | 18% | ? | 2
COc1ccc(OC)c(NC(=O)CN(Cc2ccc(F)cc2)C2CCCCC2)c1 | 0% | 2% | 8% | -11% | 3.5µM* | 1
CCN(CC)S(=O)(=O)c1ccc(N/N=C(\C)c2ccc(OC)cc2O)nc1 | 2% | 5.6µM* | 0% | ? | 2.5µM* | -2
CCOc1ccc(CCNC(=O)Cn2ncc3c([nH]c4ccccc43)c2=O)cc1OCC | / | / | / | -4% | 2% | /
CCOc1cc(/C=C/C(=O)c2ccc3c(c2)OCCO3)ccc1OCC(=O)N(C)C | -1% | -17% | 5% | -25% | 13µM* | -3
SMILES | Mm-Cpn inhibitor | uPA surface inh | GLP-1R agonist | GLP1R cytotox | GLP-1R inv ag | CCT chaperon mod
CC(C)(C=O)Cc1cc(C(C)(C)C)c(O)c(C(C)(C)C)c1 | 1% | 29% | 4% | -13% | 11µM* | 2
CCn1c(CSCc2ccc(F)cc2)nnc1SCC(=O)N1CCN(c2ccccc2)CC1 | 1% | -9% | -7% | -23% | ? | -2
COc1cccc(N/C(SCc2ccccc2C)=C(/C#N)C(=O)NCc2cccs2)c1 | 0% | 11% | -5% | 15% | 7.1µM* | 1
O=C(N/N=C/c1cc(O)ccc1Br)c1cccnc1 | -17% | 10µM* | -4% | -19% | ? | 0
O=C(NC1CC2CCC(C1)N2Cc1nnnn1Cc1ccco1)NC12CC3CC(CC(C3)C1)C2 (centres undefined) | -6% | 0% | -11% | -9% | 10µM* | 2
COC(=O)c1ccc(Cn2c(SCC(=O)Nc3ccc(F)cc3)nc3ccccc32)cc1 | / | / | / | 15% | 7% | /
CCOC(=O)C1(CCOc2ccccc2)CCN(Cc2ccncc2)CC1 | -1% | 1% | 9% | 7% | -41% | -2
C=C1C(=O)O[C@@H]2[C@@H]1CC/C(C)=C\CC[C@@]1(C)O[C@H]21 | / | / | -11% | / | / | /
O=C(CCC(=O)c1ccc(F)cc1)Nc1ccc(Cl)cc1 | / | / | / | -1% | -14% | /
COc1ccc(-n2ncc3c(NC4CCCC4)ncnc32)cc1 | / | / | / | -22% | 7.9µM* | /
CCOc1ccc2nc(SCC(=O)N3c4ccccc4Sc4ccccc43)sc2c1 | -1% | -1% | -7% | -4% | 14% | 0
CC(C)(C)C(=O)OCCNc1nc(-c2ccccc2)nc2ccccc12 | 1% | -3% | -10% | ? | 13µM* | -1
COc1ccc(CC(=O)NCCc2sc(-c3ccc(Cl)cc3)nc2C)cc1OC | / | / | / | -14% | -14% | /
O=C(CSc1nnc(CNC(=O)c2ccco2)o1)Nc1ccc(OC(F)(F)F)cc1 | -1% | 13% | -1% | 5% | 20% | -47*
COc1ccc(N2CCN(C(=O)c3sc4nc5n(c(=O)c4c3C)CCC5)CC2)cc1 | / | / | / | -7% | 12% | /
Cc1cccc2[nH]c3c(N4CC=C(c5ccc(F)cc5)CC4)ncnc3c12 | 2% | -14% | -1% | -56% | 10µM* | -5
CCOc1ccc(CCNC(=O)c2ccc(-c3nc(COc4ccc(C)cc4)c(C)o3)cc2)cc1 | / | / | / | 2% | 3% | /
